# Screens (PubChem)
# KCNQ2 enhance = KCNQ2 (rat) channel potentiation; CHO-K1 KCNQ2, FluxOR thallium flux fluorescence; stronger effect = higher value; O88943; B-score at 10 µM; actives 0.54% (n = 310,000);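 active means fluorescence ratio B-score at least 3 SD of library B-scores, with initial fluorescence B-score within 3 of them, cut at about 5.3 in these data; same plate scores as AID 2156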;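 further: B-score of peak minus minimum over baseline fluorescence ratio after K+ and Tl+ stimulus; positive B-score means potentiation of KCNQ2 with more thallium influx and brighter signal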
# Target sequence (O88943 whole entry, looked up): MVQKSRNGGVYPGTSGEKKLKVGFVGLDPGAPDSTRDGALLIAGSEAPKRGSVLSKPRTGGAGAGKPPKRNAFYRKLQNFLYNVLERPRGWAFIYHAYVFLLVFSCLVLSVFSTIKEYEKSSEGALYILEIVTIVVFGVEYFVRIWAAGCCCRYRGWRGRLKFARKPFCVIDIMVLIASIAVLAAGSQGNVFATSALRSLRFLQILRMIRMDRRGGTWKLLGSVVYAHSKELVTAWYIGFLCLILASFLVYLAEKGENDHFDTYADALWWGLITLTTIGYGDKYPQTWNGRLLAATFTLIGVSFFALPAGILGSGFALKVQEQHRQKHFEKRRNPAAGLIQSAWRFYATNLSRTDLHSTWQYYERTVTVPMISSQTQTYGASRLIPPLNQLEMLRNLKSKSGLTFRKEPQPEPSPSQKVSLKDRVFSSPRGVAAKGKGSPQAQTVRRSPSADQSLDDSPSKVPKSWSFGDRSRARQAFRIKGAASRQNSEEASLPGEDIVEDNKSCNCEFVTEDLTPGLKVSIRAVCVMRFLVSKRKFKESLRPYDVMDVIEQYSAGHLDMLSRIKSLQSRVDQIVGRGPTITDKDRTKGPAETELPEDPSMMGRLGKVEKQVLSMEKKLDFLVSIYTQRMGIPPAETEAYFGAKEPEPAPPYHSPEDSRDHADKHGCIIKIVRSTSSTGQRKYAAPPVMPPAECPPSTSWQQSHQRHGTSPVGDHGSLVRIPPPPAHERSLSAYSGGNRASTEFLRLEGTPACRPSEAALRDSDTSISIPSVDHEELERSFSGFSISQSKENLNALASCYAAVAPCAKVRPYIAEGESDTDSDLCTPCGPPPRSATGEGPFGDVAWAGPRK
# KCNQ2 block = inhibitors of rat KCNQ2 potassium channel | O88943 | CHO-K1 KCNQ2, FluxOR thallium flux, 20 min; stronger effect = lower value | B-score at 10 µM | actives 1.1% (n = 310,000);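 active means fluorescence ratio B-score at most minus 3 library SDs, with starting brightness B-score within 2 library SDs, cut at about -5.5 in these data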
# * = called active by the depositor; i = inactive; . = no result shown. This is a sample that favours compounds with a hit; in the whole collection about 1.6% have one here.
SMILES,KCNQ2 enhance,KCNQ2 block
O=c1c2c(-c3cccs3)csc2[nH]c(=S)n1-c1ccccc1,1.28,i
CCc1ccc(NC(=O)COc2ccc(F)cc2C(=O)c2cnn(-c3ccccc3)c2)cc1,.,i
NC(=O)c1cc(S(=O)(=O)Nc2ccc(OC(F)(F)F)cc2)cs1,1.78,i
CC(C)(C)CC(=O)NCCc1csc(-c2ccccc2)n1,2.58,i
O=C(NN1C(=O)/C(=C/c2cccc(O)c2)SC1=S)c1ccccc1O,-8.27,-8.27*
CCc1nc(NC(=O)Cc2csc(C)n2)sc1C(=O)OC,1.26,i
Cc1ccc(C(C)C)c(OCC(=O)Nc2ccccc2N2CCN(C)CC2)c1,.,i
Cn1nc(C(F)(F)F)c(/C=N/OC(=O)c2ccccc2Cl)c1SCc1ccccc1Cl,-5.95,-5.95*
CCOC(=O)C1=C(C)n2c(s/c(=C/c3cccc([N+](=O)[O-])c3)c2=O)=NC1c1ccc(O)c(OC)c1 (centres undefined),-6.12,-6.12*
O=S(=O)(c1ccc2nc(N3CCN(c4ccccc4)CC3)ccc2c1)N1CCCCC1,0.04,i
Cc1ccc(NS(=O)(=O)c2ccc(OCC(=O)NCC3CCCO3)cc2)cc1 (centres undefined),.,i
O=C(NCCN1CCOCC1)/C(=C\c1ccc(Br)cc1)NC(=O)c1cccs1,.,i
CC1CN(c2ccccc2)CCN1C(=O)c1cc(COc2c(F)cccc2F)on1 (centres undefined),1.3,i
CC1(C(=O)c2ccccc2)C2c3c(ccc4ccccc34)OC(=O)C21C(=O)N1CCOCC1 (centres undefined),-7.87,-7.87*
NS(=O)(=O)c1ccc(CCNC(=O)c2coc3ccccc3c2=O)cc1,.,i
CN1C(=O)C(C)(C)c2cc(S(=O)(=O)NCc3ccc(C(=O)NCc4ccco4)cc3)ccc21,0.03,i
Cc1cc2cc(C(c3nnnn3C3CCCC3)N(Cc3cccnc3)Cc3ccco3)c(=O)[nH]c2cc1C (centres undefined),-6.02,-6.02*
CC(=O)c1ccc(N2CCN(C(=O)c3c(-c4ccccc4Cl)noc3C)CC2)cc1,.,i
CCCNC(=O)Cc1ccsc1,-7.8,-7.8*
O=C(COC(=O)C1(c2ccccc2F)CCCC1)NCc1ccc2c(c1)OCO2,-7.08,-7.08*
COC(=O)c1sccc1NC(=O)C1CC2CCC1C2 (centres undefined),1.05,i
O=c1c2c3c(sc2[nH]c(=S)n1Cc1ccco1)CCC3,4.69,i
O=C(Nc1nnc(SCc2ccc(F)cc2)s1)c1cccnc1Cl,.,i
c1ccc(-c2ccc3c(c2)c2c4n3CCN=C4CCC2)cc1,-7.54,-7.54*
O=C(O)CCC(=O)Nc1ccccc1C(=O)NCc1ccccc1,.,i
SMILES,KCNQ2 enhance,KCNQ2 block
CC(C(=O)Nc1ccc(C(N)=O)cc1)N1C(=O)c2ccccc2S1(=O)=O (centres undefined),.,i
COc1ccccc1/C=C/C(=O)OC(C)CN1CCCCC1 (centres undefined),0.19,i
Cc1cc(Sc2nc(N)ncc2[N+](=O)[O-])ncn1,.,i
CCCCn1c(N)c(C(=S)NC(=O)CC(C)(C)C)c(=O)n(C)c1=O,6.91*,i
O=C(NN=C(Cc1ccccc1)Cc1ccccc1)c1ccc(F)cc1,-5.62,-5.62*
CSc1nc(Cl)cc(Nc2ccccc2N)n1,-6.05,-6.05*
CC(=O)c1cc(C#N)c(Oc2ccc(Cl)cc2Cl)nc1C,.,i
Cc1ccsc1CNC(=O)c1c(-c2ccccc2)noc1C,.,i
O=C(CCCOc1ccc(Cl)cc1Cl)NCCc1ccccn1,1.12,i
O=C(c1cccs1)c1no[n+]([O-])c1C(=O)c1cccs1,-14.2,-14.2*
CCOP(=O)(OCC)C(NC(=O)Nc1ccccc1)c1ccccc1 (centres undefined),.,i
COc1ccccc1NC(=O)c1sc2ncn(Cc3ccccc3C)c(=O)c2c1C,-5.85,-5.85*
FC(F)(F)c1cccc(Oc2nc(-c3ccccc3)nnc2C(F)(F)F)c1,.,i
Cc1cc(C)c(S(=O)(=O)NCC(=O)NCc2cc(=O)n(C)c(=O)n2C)c(C)c1,.,i
Cc1ccc(OCC(=O)N2CCc3ccccc3C2)c(Br)c1,.,i
COc1ccccc1NC(=O)C(C)NC(c1ccccc1)c1ccccc1 (centres undefined),1.37,i
Cc1cc(OCc2cc(C(=O)NCCN3CCCCC3CO)no2)cc(C)c1Cl (centres undefined),-7.87,-7.87*
COc1ccc(CNC(=O)C2CCCN(Cc3nc(-c4cccc(C)c4)oc3C)C2)cc1 (centres undefined),-6.42,-6.42*
Cc1ccc(S(=O)(=O)N2CCOCC2)cc1NC(=O)COC(=O)Cn1c(C)csc1=O,1.33,i
CCc1nn(C(C)C(=O)N2CC(C)CC(C)C2)c(=O)c2cc3occc3n12 (centres undefined),-8.1,-8.1*
O=S(=O)(c1ccc(F)cc1)N1CCN(c2ccc(-c3ccccc3)nn2)CC1,0.74,i
Cc1cc(C(=O)CSc2ccc(F)cc2)cc(C)c1OC(=S)N(C)C,-6.05,-6.05*
CCN=C(NCC)SC1CC(=O)N(c2ccccc2)C1=O (centres undefined),.,i
COC(=O)c1ccc(C(=O)NC2CCCc3c2cnn3-c2cc(F)cc(F)c2)nc1 (centres undefined),.,i
O=C1[C@@H]2Cc3c([nH]c4ccccc34)CN2C(=O)CN1CCCCCO,0.5,i
SMILES,KCNQ2 enhance,KCNQ2 block
Clc1ccc(CSC2=NCCCN2)cc1Cl,2.7,i
COc1ccc(OCC(=O)Nn2c(-c3cccc(OC)c3)nc3ccccc3c2=O)cc1,.,i
Cc1ccc(-n2c(N)cc(=O)nc2SCC(=O)NC2CCCCC2)cc1C,0.33,i
Cn1ccnc1Sc1nc(Nc2cccc(Cl)c2)nc(N2CCOCC2)n1,-6.15,-6.15*
COc1cc(C(=O)N/C(=C/c2ccc(F)cc2)C(=O)NC(C(=O)O)c2ccccc2)cc(OC)c1OC (centres undefined),.,i
Cc1cccc(/C=C/c2onc(C)c2S(=O)(=O)N2CCC(C(=O)N3CCCCCC3)CC2)c1,-5.99,-5.99*
CC1CC(C)CN(c2ccc(C(=O)NCc3ccc4c(c3)OCO4)cc2[N+](=O)[O-])C1 (centres undefined),8.9*,i
Cc1ccc(-c2noc(CN(C(=O)CCCN3C(=O)c4ccccc4C3=O)C(C)C)n2)cc1,.,i
Cc1ccccc1-c1nc2ccc(Cl)cc2c(=O)n1O,.,i
CCN(C(=O)COC(=O)c1ccc(Cl)cc1N)C1CCCCC1,-6.4,-6.4*
COC(C[C@@H](O)C[C@H](O)COCc1ccccc1)OC,0.21,i
CCOC(=O)c1cc(C)sc1NC(=O)C(c1ccccc1)c1ccccc1,-6.01,-6.01*
COc1ccc(CC(=O)NNS(=O)(=O)c2ccc([N+](=O)[O-])cc2)cc1OC,.,i
CCN(CC)CCn1c(NCc2nc3ccccc3n2Cc2ccccc2)nc2ccccc21,-6.2,-6.2*
CCNC(=O)/C(=C/c1ccco1)NC(=O)/C=C/c1ccccc1,.,i
COc1ccc(OC)c(-c2cc(C(=O)NC3CCCC3)c3ccccc3n2)c1,-6.07,-6.07*
Cc1cccn2c(/C=N/OCc3ccc(F)cc3)c(-c3ccc(Cl)cc3)nc12,-6.57,-6.57*
